We go through 15 compounds from PubChem BioAssay (NCI).

Test systems include DU-145 prostate; MALME-3M melanoma; MDA-MB-231 breast; RXF 393 renal; SF-268 CNS; SF-295 CNS; SF-539 CNS; UACC-257 melanoma; M14 melanoma; K-562 leukemia.
Holding throughout (test): NCI-60 one-dose screen, 48 h (100 = growth as untreated, 0 = no growth, -100 = all killed)
Settings in all cases: 10 µM unless noted

About 83,000 compounds went through this panel and 20% of them were active in at least one assay; those are over-represented in the sample as a whole.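 Compound tested at a single concentration for 48 hours in 96-well plates; a percent growth value below 10 was scored as active.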 Unmarked numbers belong to inactive results. Active and inactive are the calls of the source.

With `CC(=O)OC[C@]1(C)C=C2C(=O)[C@](C)(O)C3(CC3)C(C)=C2[C@H]1OC(=O)N(C)CCN(C)C(=O)OC(C)(C)C`, the growth in the test on DU-145 prostate was 3.6% (active); in the test with MALME-3M melanoma, -44% (active); in the test with MDA-MB-231 breast, 4.31% (active); in the test with RXF 393 renal it was -68.2% (active); with SF-268 CNS, 7.08% (active); in the test on SF-295 CNS, 6.27% (active). The growth in the test with SF-539 CNS is -37.1% (active); with UACC-257 melanoma, 33.7%; in the test on M14 melanoma, -29.4% (active).
As for `O=C(O)C(Cl)(Cl)C(F)(F)F`, the growth in the test with DU-145 prostate was 108%; in the test with MALME-3M melanoma, 105%; with MDA-MB-231 breast, 102%; with SF-268 CNS, 99.3%; with SF-295 CNS, 99.9%; in the test with SF-539 CNS, 102%. In addition, the growth with UACC-257 melanoma and in the test on M14 melanoma was 105% throughout.
Regarding `COP(=S)(N1CC1)N1CC1`, the growth in the test on DU-145 prostate was 123%; with MALME-3M melanoma it was 105%; in the test on MDA-MB-231 breast, 93%; in the test with RXF 393 renal, 114%; in the test on SF-268 CNS, 112%; in the test with SF-295 CNS, 104%. The figures for the growth in the test with SF-539 CNS, in the test on UACC-257 melanoma and in the test with M14 melanoma were 94.3%, 147% and 99.5%, respectively.
As for `Cc1ccc(C(=O)NCCCOc2ccc(N3C(N)=NC(N)=NC3(C)C)cc2Cl)cc1S(=O)(=O)F`, the growth in the test with DU-145 prostate is 126%; in the test with MALME-3M melanoma it was 70.4%; with MDA-MB-231 breast, 98.6%; in the test on SF-268 CNS, 54.3%; with SF-295 CNS it was 111%; in the test on SF-539 CNS it was 54.1%. Besides, the growth in the test with M14 melanoma is 76.7%.
As for `Cc1cc(N(CCCl)CCCl)ccc1C=Nc1cccnc1`, the growth in the test with K-562 leukemia is 63.1%; in the test on MALME-3M melanoma it was 62%; in the test with MDA-MB-231 breast, 98.4%; in the test on RXF 393 renal it was 59.7%; in the test on SF-268 CNS, 80.4%; in the test with SF-295 CNS, 36.7%. Further, the growth was 53.5% in the test on SF-539 CNS, 61.8% with UACC-257 melanoma and 79.5% in the test with M14 melanoma.
With `ClCCN(CCCl)c1ccc(/C=N\N=C\c2ccc(N(CCCl)CCCl)cc2)cc1`, the growth with DU-145 prostate is 42.4%; in the test with MALME-3M melanoma, 109%; with MDA-MB-231 breast, 64.9%; in the test on SF-268 CNS it was 40.7%; in the test with SF-295 CNS it was 10.7%; in the test with SF-539 CNS, 1.3% (active). Besides, the growth in the test with UACC-257 melanoma was 31%; with M14 melanoma it was 12.9%.
`CCCCN(CCCC)P(=O)(Oc1ccccc1)Oc1ccccc1`: the growth in the test with K-562 leukemia was 46.2%; in the test on MALME-3M melanoma, 119%; in the test on MDA-MB-231 breast, 69.3%; in the test with RXF 393 renal, 55.8%; in the test with SF-268 CNS it was 84%; in the test on SF-295 CNS, 64.5%. Moreover, the growth was 100% in the test on SF-539 CNS, 70.4% in the test with UACC-257 melanoma and 52.3% in the test on M14 melanoma.
For `COc1ccc(/C=C\c2cc(OC)c(OC)c(OC)c2)cc1NC(=O)/C=C/c1cc(OC)c(OC)c(OC)c1`, the growth in the test with DU-145 prostate is 95.2%; with MALME-3M melanoma it was 58%; in the test with MDA-MB-231 breast, 63.9%; with RXF 393 renal it was 1.99% (active); in the test on SF-268 CNS it was 61.1%; with SF-295 CNS, 12.5%. The results for the growth with SF-539 CNS, in the test with UACC-257 melanoma and with M14 melanoma were 44.5%, 70.6% and 31.6%, respectively.
As for `CC[C@H](C)[C@@H]1OC(=O)C(C)(C)[C@H](O)[C@H](Cc2ccccc2)OC(=O)[C@H](C(C)C)OC(=O)[C@@H](NC(=O)c2cccc(NC=O)c2O)[C@@H](C)OC1=O`, the growth in the test on DU-145 prostate is 62.7%; in the test on MALME-3M melanoma, 77.4%; with MDA-MB-231 breast, 59.1%; with RXF 393 renal it was 87.1%; in the test on SF-268 CNS, 62.1%; in the test on SF-295 CNS, 28%. The growth is 52.8% in the test with SF-539 CNS, 32.3% with UACC-257 melanoma and 62.8% in the test on M14 melanoma.
As for `CCC(CC)CC1(C)CC2(C)CCOC2OO1` (stereo unspecified), the growth in the test on DU-145 prostate was 107%; with MALME-3M melanoma, 112%; with MDA-MB-231 breast it was 100%; with RXF 393 renal, 111%; with SF-268 CNS it was 110%; with SF-295 CNS it was 101%. Besides, the figures for the growth in the test on SF-539 CNS, with UACC-257 melanoma and in the test on M14 melanoma were 99.1%, 98% and 115%, respectively.
As for `N#CC1C(C#N)C2CCC1C1C2N1c1ccccc1` (stereo unspecified), the growth in the test with DU-145 prostate was 118%; in the test with MALME-3M melanoma, 85.7%; with MDA-MB-231 breast it was 110%; in the test on RXF 393 renal, 103%; in the test on SF-268 CNS, 104%; with SF-295 CNS, 103%. For the same compound, the growth in the test on SF-539 CNS is 104%; in the test on UACC-257 melanoma, 117%; in the test on M14 melanoma, 101%.
For the compound `O=C(Nc1ccc(Br)cc1)c1cc(Br)cc(Br)c1O`, the growth in the test on K-562 leukemia is 96.9%; with MALME-3M melanoma, -12% (active); in the test with MDA-MB-231 breast it was -22.4% (active); in the test on RXF 393 renal it was -9.8% (active); with SF-268 CNS it was 32.3%; in the test on SF-295 CNS, -8.2% (active). Moreover, the growth was 8.02% (active) in the test with SF-539 CNS, -17.1% (active) in the test on UACC-257 melanoma and 1.78% (active) with M14 melanoma.
Take `COc1cccc2c1c(C(=O)C(=O)Nc1ccn[nH]1)cn2Cc1ccc(F)cc1`: the growth with DU-145 prostate is 104%; in the test on MALME-3M melanoma it was 112%; in the test with MDA-MB-231 breast, 109%; in the test with RXF 393 renal, 99.8%; in the test on SF-268 CNS, 100%; in the test with SF-295 CNS, 143%. The growth in the test on SF-539 CNS is 99.5%; in the test with UACC-257 melanoma, 104%; in the test on M14 melanoma, 101%.
Turning to `COc1ccc(/C=C/c2cc(OC)c(OC)c(OC)c2)cc1NC(=O)/C=C/c1ccc(F)cc1`, the growth is 10.1% with DU-145 prostate; 42.7% in the test on MALME-3M melanoma; 56.1% in the test on MDA-MB-231 breast; -19.1% (active) with RXF 393 renal; 45.2% in the test with SF-268 CNS; -2.11% (active) with SF-295 CNS. In addition, the growth is -0.885% (active) in the test with SF-539 CNS, 59.3% in the test on UACC-257 melanoma and 13.4% in the test with M14 melanoma.
`CNCc1cccnc1`: the growth in the test on DU-145 prostate was 111%; in the test with MALME-3M melanoma it was 124%; with MDA-MB-231 breast, 126%; in the test with RXF 393 renal it was 121%; in the test on SF-268 CNS it was 104%; with SF-295 CNS, 95.5%. In addition, the growth in the test with SF-539 CNS is 112%; in the test with UACC-257 melanoma it was 105%; in the test on M14 melanoma, 117%.
